Reference: PubChem BioAssay (Tox21)
Inconclusive results are not listed. Active and inactive are the calls of the source. Unless noted, the call rests on the fitted dose curve; in most records, active means well fitted curve in the direction sought with a large enough effect in the repeat runs; inconclusive means weak or mixed curves; inactive means no such curve, though single readings can be large; an effect the other way counts as inactive or inconclusive.

Key:
[1] = qHTS assay to identify small molecule antagonists of the glucocorticoid receptor (GR) signaling pathway - cell viability counter screen (AID 720693); further: nearly all actives have a fitted effect of over 55% in size
[2] = qHTS assay for identifying genotoxic compounds that show differential cytotoxicity against isogenic chicken DT40 cell lines with known DNA damage response pathways - wild type cell line (AID 743012); further: nearly all actives have a fitted effect of over 60% in size; further: potency means the concentration at half of the fitted maximal effect
Procedure, shortened: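 Cells (DT40 wild type, 300/well) are treated with DMSO-dissolved compounds after a ~0.5 h pre-incubation and kept 40 h at 37 C/5% CO2. Viability is then measured by CellTiter-Glo luminescence following 30 min at room temperature.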

[3] = qHTS assay for identifying genotoxic compounds that show differential cytotoxicity against isogenic chicken DT40 cell lines with known DNA damage response pathways - Rev3 mutant cell line (AID 743014); further: nearly all actives have a fitted effect of over 55% in size; further: potency means the concentration at half of the fitted maximal effect
[4] = qHTS assay for identifying genotoxic compounds that show differential cytotoxicity against isogenic chicken DT40 cell lines with known DNA damage response pathways - Rad54/Ku70 mutant cell line (AID 743015); further: nearly all actives have a fitted effect of over 60% in size; further: potency means the concentration at half of the fitted maximal effect
[5] = qHTS assay to identify small molecule antagonists of the androgen receptor (AR) signaling pathway - cell viability counter screen (AID 743033; further: nearly all actives have a fitted effect of over 45% in size)
[6] = qHTS assay to identify small molecule antagonists of the androgen receptor (AR) signaling pathway using the MDA cell line - cell viability counter screen (AID 743041; further: nearly all actives have a fitted effect of over 45% in size)
Procedure, shortened: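 R1881-driven MDA-kb2 AR-luc cells, 3,000/well, were dosed with library compounds for 16 h; cell health came from CellTiter-Fluor fluorescence in the reporter wells.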

[7] = qHTS assay to identify small molecule antagonists of the thyroid receptor (TR) signaling pathway - cell viability counter screen (AID 743064); further: nearly all actives have a fitted effect of over 50% in size
Procedure, shortened: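 GH3.TRE-Luc rat pituitary cells dosed after 4 hr plating, co-stimulated with T3 at 1 nM final, incubated 23.5 h at 37 C. Viability measured in the same wells by CellTiter-Fluor fluorescence after 30 min further at 37 C.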

[8] = qHTS assay to identify small molecule antagonists of the thyroid receptor (TR) signaling pathway (AID 743065); further: series mostly up to about 70 µM; nearly all actives have a fitted effect of over 55% in size
Procedure, shortened: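 Antagonism measured as loss of luciferase signal in GH3 cells stably carrying a TRE-luciferase reporter, co-treated with compound and T3 (1 nM final) for 23.5 h at 37 C. Viability was read in the same well by CellTiter-Fluor.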

[9] = tested on: thyroid hormone receptor (rat, GH3 cells); test: qHTS assay to identify small molecule agonists of the thyroid receptor (TR) signaling pathway (AID 743066; calls by dose curve; further: potency means the concentration at half of the fitted maximal effect)
[10] = molecular target: Estrogen receptor (Homo sapiens) (UniProt P03372); test: qHTS assay to identify small molecule antagonists of the estrogen receptor alpha (ER-alpha) signaling pathway (AID 743069; active means well fitted curve in the direction sought with a large enough effect in the signal ratio in the repeat runs, not every such curve was filed as active; the % refers to the signal ratio)
Estrogen receptor (Homo sapiens), sequence (P03372 whole entry, looked up): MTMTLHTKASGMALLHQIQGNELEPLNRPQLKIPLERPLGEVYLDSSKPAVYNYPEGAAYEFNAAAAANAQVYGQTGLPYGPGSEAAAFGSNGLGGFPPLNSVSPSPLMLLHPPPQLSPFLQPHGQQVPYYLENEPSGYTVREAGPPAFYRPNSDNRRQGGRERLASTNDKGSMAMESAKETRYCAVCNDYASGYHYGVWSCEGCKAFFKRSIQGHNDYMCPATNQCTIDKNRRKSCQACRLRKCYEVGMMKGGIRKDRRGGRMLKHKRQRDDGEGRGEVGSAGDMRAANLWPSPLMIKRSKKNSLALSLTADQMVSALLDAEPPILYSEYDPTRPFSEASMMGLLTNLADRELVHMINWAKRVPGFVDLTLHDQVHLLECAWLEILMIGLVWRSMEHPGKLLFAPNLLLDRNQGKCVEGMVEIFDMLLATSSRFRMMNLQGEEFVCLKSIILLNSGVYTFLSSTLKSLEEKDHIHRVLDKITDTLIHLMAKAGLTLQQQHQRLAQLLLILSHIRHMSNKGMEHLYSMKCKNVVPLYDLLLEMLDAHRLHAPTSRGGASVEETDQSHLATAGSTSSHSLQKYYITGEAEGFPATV
Procedure, shortened: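 Compound effects are measured against 17beta-estradiol stimulation in HEK293 cells with a UAS-controlled beta-lactamase reporter for ER-alpha. Exposure lasts 18 hr at 37C; LiveBLAzer B/G FRET substrate follows for 2 hr at room temperature.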

[11] = qHTS assay to identify small molecule antagonists of the estrogen receptor alpha (ER-alpha) signaling pathway - cell viability counter screen (AID 743074; calls by dose curve;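 further: HEK293 cells carrying ER-alpha-UAS-bla reporter stimulated with 17beta-estradiol; nearly all actives have a fitted effect of over 45% in size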)
[12] = molecular target: Estrogen receptor (Homo sapiens) (UniProt P03372); test: qHTS assay to identify small molecule agonists of the estrogen receptor alpha (ER-alpha) signaling pathway (AID 743075; calls by dose curve; further: potency means the concentration at half of the fitted maximal effect)
[13] = molecular target: Estrogen receptor (Homo sapiens) (UniProt P03372); test: qHTS assay to identify small molecule agonists of the estrogen receptor alpha (ER-alpha) signaling pathway using the BG1 cell line (AID 743079); further: nearly all actives have a fitted effect of over 20% in size; further: potency means the concentration at half of the fitted maximal effect
[14] = qHTS assay to identify small molecule antagonists of the estrogen receptor alpha (ER-alpha) signaling pathway using the BG1 cell line (AID 743080; calls by dose curve;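 further: BG1 cells stimulated with 17beta-estradiol alongside compound; series mostly up to about 70 µM; nearly all actives have a fitted effect of over 25% in size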)
Procedure, shortened: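 Luminescence from a 4×ERE-luciferase reporter in BG1-Luc-4E2 cells served as read-out. Cells, pre-cultured 5 days in stripped-serum phenol-red-free medium, were exposed to compound with 17beta-estradiol co-stimulation for 21.5 h at 37 C.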

[15] = qHTS assay to identify small molecule antagonists of the estrogen receptor alpha (ER-alpha) signaling pathway using the BG1 cell line - cell viability counter screen (AID 743081);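 further: compound given together with 17beta-estradiol as the ER stimulus; series mostly up to about 70 µM; nearly all actives have a fitted effect of over 45% in size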
Aromatase (Homo sapiens) = Aromatase (Homo sapiens) (UniProt P11511); test: qHTS assay to identify aromatase inhibitors (AID 743083); further: series mostly up to about 70 µM; nearly all actives have a fitted effect of over 55% in size
Aromatase (Homo sapiens), sequence (P11511 whole entry, looked up): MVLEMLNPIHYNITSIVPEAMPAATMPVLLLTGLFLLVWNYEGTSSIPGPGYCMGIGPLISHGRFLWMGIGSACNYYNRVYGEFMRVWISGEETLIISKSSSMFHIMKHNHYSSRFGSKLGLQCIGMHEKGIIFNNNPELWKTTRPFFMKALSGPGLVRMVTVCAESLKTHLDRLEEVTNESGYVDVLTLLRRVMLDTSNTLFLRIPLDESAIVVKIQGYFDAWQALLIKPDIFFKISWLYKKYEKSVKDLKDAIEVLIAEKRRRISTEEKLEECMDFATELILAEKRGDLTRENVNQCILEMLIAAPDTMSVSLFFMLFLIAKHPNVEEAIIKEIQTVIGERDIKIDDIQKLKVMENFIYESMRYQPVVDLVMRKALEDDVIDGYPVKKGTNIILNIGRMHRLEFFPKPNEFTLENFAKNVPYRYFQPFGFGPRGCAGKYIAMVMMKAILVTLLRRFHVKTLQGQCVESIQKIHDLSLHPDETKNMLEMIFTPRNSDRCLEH

Measured: Potency

CCN(CCC#N)c1ccccc1
inactive: all assays above

CCC1COC(=O)O1 (stereo not drawn)
inactive: all assays above

O=c1[nH]c(=O)c2[nH]c(=O)[nH]c2[nH]1
not listed: [14]
inactive: all other assays above

CCS(=O)(=O)CCn1c([N+](=O)[O-])cnc1C
active: [12] 10.2 µM [activator] | [13] 2.27 µM
not listed: [14]
inactive: all other assays above

O=C1OC(=O)c2ccccc21
inactive: all assays above

O=S(=O)(O)CCO
inactive: all assays above

CN(C)CCOCCN(C)CCO
not listed: [14]
inactive: all other assays above

C[C@H](CCC(=O)O)[C@H]1CC[C@H]2[C@@H]3[C@H](O)C[C@@H]4C[C@H](O)CC[C@]4(C)[C@H]3C[C@H](O)[C@]12C
not listed: [10] | [14]
inactive: all other assays above

N#CCCOCCOCCC#N
active: [3] 61.1 µM
not listed: [10]
inactive: all other assays above

CCOC(=O)CC#N
not listed: [10]
inactive: all other assays above

Cc1cc(C)cc([N+](=O)[O-])c1
not listed: [10] | [14]
inactive: all other assays above

CC(=O)c1ccc2c(c1)CCCC2
not listed: [12] | [13] | [14]
inactive: all other assays above

CCC(C)N (stereo not drawn)
not listed: [14]
inactive: all other assays above

CC(C)CCCC(C)CC=O (stereo not drawn)
not listed: [14]
inactive: all other assays above

CC(CC(=O)O)CC(C)(C)C (stereo not drawn)
not listed: [14]
inactive: all other assays above

CO[Si](CCCS)(OC)OC
not listed: [10] | [14]
inactive: all other assays above

CCN1CN(CC)CN(CC)C1
not listed: [14]
inactive: all other assays above

CCC(=O)c1ccc(O)cc1
not listed: [10] | [14]
inactive: all other assays above

O=P(O)(O)OCC(O)CO (stereo not drawn)
not listed: [11] | [14]
inactive: all other assays above

CCC(O)C(C)(C)C (stereo not drawn)
not listed: [13] | [14]
inactive: all other assays above

CCc1nccnc1C
not listed: [10]
inactive: all other assays above

CCCCCC(=O)OCC
not listed: [14]
inactive: all other assays above

CCCCOC(=O)[C@@H](C)Oc1ccc(Oc2ccc(C(F)(F)F)cn2)cc1
active: [13] 61.5 µM
not listed: [10] | Aromatase (Homo sapiens)
inactive: all other assays above

CCOC(=O)C(C)(C)C
not listed: [10] | [14]
inactive: all other assays above

O=C(O)CCNC(=O)c1ccccc1
active: [9] 11.9 µM
not listed: [10] | [13]
inactive: all other assays above

CC(=O)c1ccc(OCC(=O)N2CCCCC2)cc1
active: [13] 18.8 µM
not listed: [14] | [15]
inactive: all other assays above

CCNC(=O)NCCCOc1cccc(CN2CCCCC2)c1
not listed: [11] | [14]
inactive: all other assays above

CC(=O)Nc1ccc(C)cc1
not listed: [10] | [13]
inactive: all other assays above

Cc1cccc(C(=O)O)c1[N+](=O)[O-]
not listed: [10] | [14]
inactive: all other assays above

CO[Si](CCCCl)(OC)OC
not listed: [10]
inactive: all other assays above

CC(C)(c1ccc(Oc2ccc3c(c2)C(=O)OC3=O)cc1)c1ccc(Oc2ccc3c(c2)C(=O)OC3=O)cc1
not listed: [10]
inactive: all other assays above

Nc1cc(Cl)cc(S(=O)(=O)O)c1O
not listed: [10] | [14]
inactive: all other assays above

C[N+](C)(C)CC(O)CCl (stereo not drawn)
not listed: [14]
inactive: all other assays above

CCCCC(CC)COC(=O)c1ccccc1 (stereo not drawn)
not listed: [14]
inactive: all other assays above

O=C(/C=C/c1ccccc1)NCCO
not listed: [14]
inactive: all other assays above

Cc1ccc(S(=O)(=O)NC(=O)NC2CCCCCCC2)cc1
not listed: [10] | [12] | [13] | [14]
inactive: all other assays above

CC(C)CCC(=O)CCC(C)C
active: [2] 68.6 µM | [3] 68.6 µM | [4] 61.1 µM
not listed: [10] | [11] | [14]
inactive: all other assays above

BrC/C=C/CBr
not listed: [10] | [12] | [13] | [14]
inactive: all other assays above

CCCCCCCCCOCC1CO1 (stereo not drawn)
not listed: [10] | [12] | [13] | [14] | Aromatase (Homo sapiens)
inactive: all other assays above

CCOC(=O)CCc1ccccc1
not listed: [10] | [12] | [13] | [14]
inactive: all other assays above
